Experimental findings from PubChem BioAssay (NCATS) are described below.

Results filed as inconclusive are left out. Values without a mark were called inactive. Calls follow the shape of the dose curve; as a rule, active = well fitted curve in either direction with a large enough effect (not every such curve was filed as active); inconclusive = small, poorly fitted or top-dose-only effect, or another doubt; inactive = flat fitted curve, though single readings scatter.
% is scaled to controls: 0 for no effect and ±100 for the full control effect.

This experiment can be described thus: AP1 Signaling Pathway (AID 357). Particulars: ME-180 (cervical carcinoma) AP-1-bla reporter, EGF-induced, beta-lactamase ratio, 5 h; at 17.2 µM (top of the series) unless noted. The text has this:
NCGC Assay Overview: Activator protein-1 (AP-1), a transcription factor, plays an important role in tumor genesis by regulating genes involved in cell proliferation, differentiation, apoptosis, and angiogenesis. AP-1 activity is induced by a complex network of signaling pathways that involves extracellular signals, such as growth factors. The AP-1 protein complex formed from c-Fos and c-Jun binding to the AP-1 response element results in transcriptional activation of genes containing such elements within their promoter. Low molecular weight molecules have been discovered and developed to modulate various components of these signaling pathways, for example, MAP kinase inhibitors. However, many points of pathway modulation remain untested due to the lack of chemical probes making this signaling locus of general interest. Using a beta-lactamase reporter-gene under control of the AP-1 response element, a cell-based assay [CellSensor(TM) AP-1-bla ME-180 developed by Invitrogen Corp.] was used to measure EGF-induced signaling. Library compounds were measured for their ability to modulate positively or negatively the action of EC50 EGF on reporter gene activity. Compounds were screened in a titration series in 1536-well format. Positive and negative modulators were identified based on the AC50 values derived from the screening data.
NCGC Assay Protocol Summary: 2500 cells/5uL in Opti-MEM medium containing 0.5% dialyzed FBS, 0.1 mM NEAA, 1 mM sodium pyruvate and 10 mM HEPES was dispensed into 1536-well plates and cells were cultured at 37 degrees Celsius overnight. […] After centrifugation at 1000 rpm for 2 seconds the plates were incubated at 37 degrees Celsius for 5 hours. 1 uL of CCF4-dye mixture was added to each well. After incubated at room temperature for 2.5 hours the plates were measured on an EnVision plate reader at Excitation 405nm, Emission1=460nm and Emission 2=530nm. The %Activity was determined from the ratio of 460nm/530nm.
With `O[C@@H]1CCCC[C@H]1N1CCC(c2ccccc2)CC1`, the activity change, negative = inhibition is -6.58% [at 38 µM].
In the case of `NC(=O)c1ccc(OC[C@H](O)CN2CC=C(c3ccc(F)cc3)CC2)cc1`, the activity change, negative = inhibition was 18.4% [at 38 µM].
The figure for `CN1CCc2nc(SCC(=O)OC(C)(C)C)c(C#N)cc2C1` is -5.69%; for `Cc1c(N=Cc2c(O)n(CCc3ccccc3)c(=O)[nH]c2=O)c(=O)n(-c2ccccc2)n1C` it is -11.1%; for `O=c1[nH]c(=O)n(Cc2ccccc2)c(O)c1C=NCCN1CCNCC1` it is 1.47%.
The figure for `CC(C)(C)NC[C@H](O)c1ccccc1Cl` is -8.82% [at 38 µM].
Take `COc1ccc(OC)c([C@@H](O)[C@H](C)NC(C)(C)C)c1`: the activity change, negative = inhibition is 8.72%.
The figure for `O=[N+]([O-])c1ccc(O[C@H]2O[C@@H](CO)[C@@H](O)[C@@H](O)[C@@H]2F)c([N+](=O)[O-])c1` is -3.88% [at 38 µM]; for `COC(=O)C(O)(c1c[nH]c2ccccc12)C(F)(F)F` (stereo not given) it is -14.1%; for `Cc1ccc(C)c(C2(O)CC(C)N(C)CC2C)c1` (stereo not given) it is 22.9%.
The figure for `CN1CCc2nc3sc(C#N)c(N)c3c(-c3cccs3)c2C1` is -0.879%.
The figure for `C=CCOC(=O)C1=C(C)OC(N)=C(C#N)C12C(=O)N(CN1CCOCC1)c1ccccc12` (stereo not given) is 2.42%.
In the case of `CCOc1ccc(Cc2c(O)[nH]c(=O)[nH]c2=O)cc1`, the activity change, negative = inhibition was -3.54%.
The figure for `CC(C)(C)OC(=O)c1c(N)n(Cc2ccco2)c2nc3ccccc3nc12` is -26.4%; for `CC(=O)[C@@H]1CC[C@@H]2[C@H]3CC[C@H]4C[C@@H](O)CC[C@]4(C)[C@@H]3C(=O)C[C@]21C` it is -0.27% [at 38 µM]; for `CC1CCC(C(C)C)C(OP(N)(=O)c2ccccc2)C1` (stereo not given) it is -1.85%.
The figure for `CC1(c2ccccc2)NCCN2C(=O)CSC21` (stereo not given) is 2.95%.
The figure for `C[C@H]1CCC/C=C/C2C[C@H](O)CC2[C@H](O)/C=C/C(=O)O1` (stereo not given in full) is 5.62%; for `CCc1nc(N2CCNCC2)c(C#N)c2c1CSC(C)(C)C2` it is -1.4%; for `Oc1ccc2c3c1O[C@@H]1[C@@H](O)CC[C@]4(O)[C@H](C2)N(CC2CCC2)CC[C@@]314` it is 2.34% [at 38 µM].
For `CCC(=NCCN1CCCCC1)c1c(O)n(C)c(=O)n(C)c1=O`, the activity change, negative = inhibition was 9.93%.
The figure for `CCCCCCn1c(O)c(C=Nc2c(C)n(C)n(-c3ccccc3)c2=O)c(=O)[nH]c1=O` is -18.8%.
`CC1(C)[C@@H]2CC[C@]1(C)CN(CCC[N+](C)(C)C)C2`: the activity change, negative = inhibition is -4.07% [at 7.69 µM].
As to `CCCCc1nc2ccccc2c(=O)n1-c1ccccc1O`, the activity change, negative = inhibition was -4.36%.
The figure for `CCn1c(O)c(C(=O)CC2NCCc3ccccc32)c(=O)n(CC)c1=S` (stereo not given) is 5.38%; for `NCC[Se][Se]CCN` it is 19.7% [at 7.69 µM].
The figure for `CC1CN=C(Nc2ccc(N(C)C)cc2)S1` (stereo not given) is 17.8%; for `COc1ccc(Cn2c(O)c(C=NCCN3CCOCC3)c(=O)[nH]c2=O)cc1` it is -6.69%.
The figure for `N[C@]1(C(=O)O)CC[C@@H](C(=O)O)C1` is -3.05% [at 38 µM].
For `NCC1(c2ccc3c(c2)OCCO3)CCCC1`, the activity change, negative = inhibition was 3.9%.
The figure for `COc1ccc(-n2c(SC)nc3ccccc3c2=O)cc1` is 0.0474%; for `O=C(COc1ccc2ccccc2c1)N1CCN(C2CCN(Cc3ccccc3)CC2)CC1` it is 9.29%.
The figure for `COCCOC(=O)c1c(N)n(Cc2ccco2)c2nc3ccccc3nc12` is -12.5%.
The figure for `CC1=C(C(=O)OC(C)C)[C@]2(C(=O)N(CC(N)=O)c3ccccc32)C(C#N)=C(N)O1` is 16.8%; for `C=C(C)[C@@H]1CN[C@H](C(=O)O)[C@H]1CC(=O)O` it is 8.5% [at 38 µM].
As for `COc1ccc(C2SCC(=O)Nc3c2c(=O)[nH]n3C2CCCCCC2)cc1` (stereo not given), the activity change, negative = inhibition is -18.2%.
As to `CC(=O)OC1(c2ccc(C)cc2)CN2CCC1c1ccccc12` (stereo not given), the activity change, negative = inhibition is 7.68%.
The figure for `CCCSP1(=S)NCCCO1` (stereo not given) is 32.4%.
For `OC(c1ccc(F)cc1)C(c1ccccc1)N1CCOCC1` (stereo not given), the activity change, negative = inhibition is -21.7%.
The figure for `CCCC[N+]1(C)[C@@H]2CC(OC(=O)[C@@H](CO)c3ccccc3)C[C@H]1[C@H]1O[C@H]12` (stereo not given in full) is 5.93% [at 38 µM].
